The source of these data is PubChem BioAssay.

The structures appear in SMILES notation. Several values for one entry are separate records, joined by “and”; a condition that tells them apart may be missing. Equal values may be shown once. Records with an inconclusive call do not appear. Activity calls are given as the source filed them. Unless noted, the rule behind the calls is not given here.

For assay [1], the system named is Aerobactin synthetase IucA (Klebsiella pneumoniae). The assay can be described thus: inhibition of K. pneumoniae IucA enzyme – biochemical, Tocris library, absorbance (AID 1345561).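 Note: 100% = enzyme without compound and 0% = no enzyme.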 As to conditions: purified IucA enzyme assay, absorbance (OD) read-out; stronger effect = lower value;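 tested at 8 µM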.
Assay [2] in a line: viability loss in pontine glioma line – cell-based, JHH-DIPG-1, MIPE4.0, CellTiter-Glo, qHTS, dose response (AID 1347062; cut-off not given, nearly all actives have AC50 up to about 27 µM;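 for AC50: cells exposed to compound for two days before readout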). As to conditions: JHH-DIPG-1 viability, CellTiter-Glo ATP luminescence. Background: In ATP-based viability assays light output follows the ATP content of the culture.
The nature of assay [3]: viability loss in pontine glioma line – cell-based, SU-DIPG-IV, MIPE4.0, CellTiter-Glo, qHTS, dose response (AID 1347063; cut-off not given, nearly all actives have AC50 up to about 30 µM;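 note: compound exposure lasted 48 hours before the viability readout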). As to conditions: CellTiter-Glo ATP luminescence.
A short description of assay [4]: viability loss in pontine glioma line – cell-based, SU-DIPG-XIII, MIPE5.0, CellTiter-Glo, qHTS, dose response (AID 1347064; cut-off not given, nearly all actives have AC50 up to about 23 µM;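 for AC50: cells exposed to compound for 48 hours before the viability read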). As to conditions: CellTiter-Glo ATP luminescence.
The nature of assay [5]: growth inhibition of DIPG cells – cell-based, MIPE5.0 library, qHTS (AID 1347068; cut-off not given, nearly all actives have IC50 up to about 30 µM;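 for IC50: cells exposed to compound for 48 hours before viability readout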). The settings on record: SU-DIPG-XXV viability. For orientation: In qHTS, concentration-response curves come from the screen itself.
Assay [6] can be described thus: viability loss with induced miR-34 in A549 – imaging, A549 dox-inducible miR-34, nuclei and caspase counts, primary screen (AID 1347080;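 active = compounds whose cell count with miR-34 switched on is under 0.7 times the count with it off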). The settings on record: A549 miR-34 inducible, Hoechst nuclei count, 48 h.
Assay [7] is described as follows: galactose survival enhancers in mitochondrial complex I cybrids – cell-based, galactose medium, ATP luminescence, primary screen (AID 1645843;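 active = z-score of at least 1.8 in each of two replicates, scored against plate mean and spread of sample wells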;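 note: positive z means more ATP and so rescue of galactose-driven cybrid death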). As to conditions: complex I mutant cybrid cells, 72 h, stronger effect = higher value.
Assay [8] is described as follows: compounds altering circadian rhythm period length – cell-based, LOPAC library, luminescence reporter (AID 2774).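 Note: values are relative to mean of DMSO wells on each plate.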 As to conditions: circadian reporter cells, at 7 µM, actives lie on both sides.
Assay [9] has as its system Hepatitis C virus NS3 helicase. As to the kind of experiment: blockers of NS3h binding to ssDNA – biochemical, fluorescence polarization, LOPAC1280 library, primary screen (AID 687035; in the data active = inhibition above about 37%). As to conditions: Purified HCV NS3 helicase, Cy5-dT15 ssDNA binding fluorescence polarization; stronger effect = higher value; concentration not given here. (In general: Polarisation of emitted light reports the rotation of a fluorescent probe.)

Assay [10] can be described thus: compounds altering Cy5-DNA-NS3h complex signal – biochemical, LOPAC1280, artefact control for HCV NS3 helicase inhibitor project (AID 687037). The settings on record: Cy5-DNA-NS3h complex fluorescence interference counterscreen.
The nature of assay [11]: viability loss in pontine glioma line – cell-based, SU-DIPG-XIII, MIPE4.0, CellTiter-Glo, qHTS, dose response (AID 1347061; cut-off not given, nearly all actives have AC50 up to about 37 µM;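 note: cells exposed to compound for 48 hours before readout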). The settings on record: CellTiter-Glo ATP luminescence.
Assay [12] can be described thus: growth inhibition of DIPG cells – cell-based, MIPE4.0 library, CellTiter-Glo luminescence, qHTS (AID 1347066; cut-off not given, nearly all actives have AC50 up to about 30 µM;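 note: cells exposed to compound for 48 hours before readout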). The settings on record: SU-DIPG-VI viability, CellTiter-Glo ATP luminescence.
A short description of assay [13]: JHH-DIPG-1 glioma cell viability, MIPE5.0 library, CellTiter-Glo luminescence, qHTS (AID 1347067; cut-off not given, nearly all actives have AC50 up to about 26 µM;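 note: cells exposed to compound for 48 hours before readout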). As to conditions: JHH-DIPG-1 glioma viability, CellTiter-Glo ATP luminescence.
Assay [14] can be described thus: P. berghei load reduction in hepatocytes – cell-based, HepG2, luciferase luminescence, HepG2 viability, primary screen (AID 624349; in the data active = parasite load remaining mostly below about 12%, no sharp cut-off; inactive = mostly above about 10%;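 note: 100% = mean of DMSO negative control wells on the same plate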). As to conditions: P. berghei liver stage in HepG2, luciferase luminescence, concentration not given here; parasite load remaining: stronger effect = lower value; viability: measured here: HepG2 viability without parasites.
Assay [15] is described as follows: MELAS cybrid and Rieske KO viability enhancers – cell-based, MELAS cybrids, Rieske KO mouse fibroblasts, CellTiter-Glo, primary screen (AID 1508586;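 active = mean z-score across replicates of 1.96 or higher in either the MELAS or the Rieske mutant cell line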;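 note: z relative to plate mean and SD of compound and empty wells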). As to conditions: low glucose.
Assay [16] in a line: blockers of cellular phospholipid synthesis – cell-based, LOPAC library, screen 4, primary screen (AID 1347384). The settings on record: animal cells, phospholipid biosynthesis inhibition screen; at 10 µM.
Setting [17] is: stronger effect = lower value, cell number ratio, induced over uninduced.
The mark [18] stands for this setting: measured here: relative caspase fold change +Dox/-Dox.
[19] abbreviates: measured here: total cells with miR-34 induction, stronger effect = lower value.
[20] abbreviates: measured here: total cells without miR-34 induction.
Setting [21] is: MELAS cybrid survival, CellTiter-Glo 48 h, stronger effect = higher value.
[22] abbreviates: Rieske KO mouse fibroblast survival, CellTiter-Glo 72 h.

For orientation: remaining activity means the signal under treatment as a percentage of the control signal. A word on the AC50: it is the midpoint of the concentration-response curve, whichever way the signal moves. Take `COC1CCC(C(=O)c2ccc3nc4c(cc3c2)CCCO4)CC1` (configuration not stated): the remaining activity in [1] is 99.8% (inactive). For the same molecule, the concentration at half-maximal activity (AC50) in [2] was 20.9 µM (active); in [3], 9.35 µM (active). For the same molecule, the molecule was classed as inactive in assay [4] and in assay [5]. For the same molecule, the fold change in assay [6] (setting [17]) is 0.932 (inactive); in [6] (setting [18]), 1.27. Besides, the cell count in [6] (setting [19]) stood at 8170; in [6] (setting [20]), 8760. In addition, the z-score in assay [7] is 0.32 (inactive).
Usually inhibition stands for the drop in the measured response relative to a control, in per cent. On to `O=C(O)C1CCCN(CCC=C(c2ccccc2)c2ccccc2)C1` (configuration not stated), for which the period change in assay [8] was 0.005 h (inactive). Further, the inhibition in assay [9] was -1% (inactive). The fluorescence ratio (interference) in [10] is 0.9 (inactive). Besides, the remaining activity in [1] was 104% (inactive). Besides, the outcome in [11], in assay [2], in assay [3], in assay [4], in assay [12] and in [13] was inactive. The molecule was called inactive in [5]. In addition, the fold change in assay [6] (setting [17]) was 0.98 (inactive) and 0.952 (inactive); in assay [6] (setting [18]), 1.12 and 1.07. Besides, the cell count in assay [6] (setting [19]) was 9290 and 8980; in assay [6] (setting [20]) it was 9480 and 9430. In addition, in assay [7], the z-score is 0.12 (inactive) and 0.13 (inactive).
Broadly, the viability is a read-out of living cells in per cent, often relative to untreated cells. Consider `CC[C@H](NC(C)C)[C@H](O)c1ccc(O)c2[nH]c(=O)ccc12`, for which the parasite load remaining in assay [14] is 42.5% (inactive). Further, the viability in assay [14] was 102%. In addition, the remaining activity in assay [1] was 95.2% (inactive). Besides, the result in [11], in assay [2], in assay [3], in assay [12] and in assay [13] was inactive. Moreover, the fold change in [6] (setting [17]) was 0.929 (inactive) and 0.941 (inactive); in assay [6] (setting [18]) it was 0.691 and 1.28. Further, the cell count was 8730 and 10200 in assay [6] (setting [19]); 9400 and 10800 in assay [6] (setting [20]). Further, the z-score in [15] (setting [21]) is -0.163 (inactive); in assay [15] (setting [22]) it was -0.0411; in [7], 0.095 (inactive) and 0.72 (inactive).
The term IC50 denotes the concentration at which inhibition is half-maximal. As to `O=Nc1c(-c2c(O)[nH]c3cc(Br)ccc23)[nH]c2ccccc12`, the parasite load remaining in [14] was 17.4% (inactive). Besides, in assay [14], the viability was 92.7%. The inhibition in assay [9] is 2% (inactive). The fluorescence ratio (interference) in assay [10] was 0.9 (inactive). Moreover, the remaining activity in [1] was 107% (inactive). In addition, the call in [11] was inactive. In addition, the AC50 is 20.9 µM (active) in [2]; 3.32 µM (active) in assay [3]; 14.8 µM (active) in assay [4]; 20.9 µM (active) in [12]; 14.8 µM (active) in assay [13]. Besides, in [5], the half-inhibitory concentration (IC50) is 10.5 µM (active). For the same molecule, the result in assay [16] was active. Further, the z-score in assay [15] (setting [21]) is -0.015 (inactive); in assay [15] (setting [22]) it was 1.62; in [7], -1.29 (inactive) and -0.705 (inactive).
